23 molecules from PubChem BioAssay (NCATS) can be followed below.

The nature of experiment [1]: qHTS assay for measurement of the activity of small molecule inhibitors on Zika virus induced Caspase-3 activity in human astrocytoma cells (AID 1224859). Also: potency is read from the fitted curve at half-maximal effect. The method in brief:
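Caspase activation in ZIKV-infected SNB-19 cells (2 FFU/cell, 6 h) measured by Caspase-Glo 3/7 luminescence after 30 min RT; compound pre-incubated 1 h; normalised to uninfected and infected controls.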

Experiment [2] is described as follows: Natriuretic polypeptide receptor (hNpr1) antagonism - Pilot counterscreen GloSensor control cell line (AID 1347045; calls by dose curve; also: potency is read from the fitted curve at half-maximal effect). The procedure, abridged:
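HEK293 cells carrying the GloSensor cGMP sensor (GIP/pGS-40F) were loaded with 2% GloSensor reagent for 2 h, exposed to compounds for 30 min, and then stimulated with 50 uM sodium nitroprusside for 20 min at room temperature.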

Experiment [3] deals with Atrial natriuretic peptide receptor 1 (Homo sapiens) (UniProt P16066). The experiment is described as follows: Natriuretic polypeptide receptor (hNpr1) antagonism - Pilot screen (AID 1347049; calls by dose curve;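 also: agonist-evoked cGMP luminescence read 20 min after hNppA addition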; also: potency is read from the fitted curve at half-maximal effect). The procedure, abridged:
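Readout is cGMP-driven firefly luciferase luminescence in HEK293 cells carrying hNpr1 and a PDE5-domain GloSensor, read before and 20 min after 0.1 nM hNppA stimulation. Cells had 2% substrate reagent for 2 h and test compound for 30 min.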

Experiment [4] addresses Atrial natriuretic peptide receptor 2 (Homo sapiens) (UniProt P20594). Briefly: Natriuretic polypeptide receptor (hNpr2) antagonism - Pilot subtype selectivity assay (AID 1347050; calls by dose curve; also: potency is read from the fitted curve at half-maximal effect). The method in brief: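 Pilot selectivity screen against hNpr2: HEK293 cGMP-sensor cells are treated with LOPAC1280 compounds, then with hNppC peptide at 1 nM final. The cGMP-driven luminescence change over 20 min at room temperature is the read-out.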

For experiment [5], the target named is Parathyroid hormone/parathyroid hormone-related peptide receptor (Homo sapiens) (UniProt Q03431). The experiment is described as follows: qHTS for PTHR1 Agonists: Optimization Screen against the NCGC LOPAC library (AID 1347079).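 Also: GloSensor cAMP luminescence in HEK-293 GP2 cells expressing human PTHR1 with IBMX.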 The method in brief:
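Compounds were tested across a qHTS titration. PTHR1-expressing GP2 cells report cAMP rises via GloSensor luminescence after 1 hr compound exposure at 37C with IBMX present.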

The target in experiment [6] is T1, Tyrosine-protein phosphatase non-receptor type substrate 1 (Homo sapiens) + Leukocyte surface antigen CD47 (Homo sapiens) (UniProt P78324+Q08722). The experiment is described as follows: CD47-SIRPalpha protein protein interaction - LANCE assay qHTS validation (AID 1347057; active = well fitted curve in the direction sought with a large enough effect in the signal ratio, with a control signal flat, not every such curve was filed as active; the % refers to the signal ratio; also: series mostly up to about 38 µM). The method in brief:
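First, His-tagged CD47 and Eu-labelled anti-His antibody met the compound for 30 min; next, site-specifically biotinylated SIRPalpha was added for 30 min; finally streptavidin-APC was added before reading the TR-FRET ratio.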

In experiment [7] the target is T1, Tyrosine-protein phosphatase non-receptor type substrate 1 (Homo sapiens) + Leukocyte surface antigen CD47 (Homo sapiens). The experiment is described as follows: CD47-SIRPalpha protein protein interaction - Alpha assay qHTS validation (AID 1347059).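 Also: bead proximity luminescence from CD47 binding SIRPalpha after compound preincubation with SIRPalpha.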 The method in brief:
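Binding is measured by AlphaScreen proximity: Ni-NTA acceptor beads capture His-CD47, streptavidin donor beads capture biotin-SIRPalpha. Each of three additions (SIRPalpha with compound, CD47, beads) incubates 30 min at room temperature protected from light.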

Experiment [8] has the same target. The experiment is described as follows: CD47-SIRPalpha protein protein interaction - HTRF assay qHTS validation (AID 1347058; active = well fitted curve in the direction sought with a large enough effect in the signal ratio, not every such curve was filed as active; the % refers to the signal ratio;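 also: recombinant soluble extracellular CD47 with His tag and biotinylated SIRPalpha domains; series mostly up to about 38 µM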). The procedure, abridged:
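TR-FRET read (Ch1/Ch2 ratio) of soluble extracellular CD47 and Avi-biotinylated SIRPalpha domains in PBS pH 7.4 with 0.05% IGEPAL; 7-point compound titration. Sequential 30 min room-temperature steps; non-biotinylated SIRPalpha as control inhibitor.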

A short description of experiment [9]: NS1 protein of Zika virus - qHTS assay to identify small molecule inhibitors in human HEK 293 cells (AID 1347053). Also: series mostly up to about 46 µM; nearly all actives have a fitted effect of over 55% in size. The procedure, abridged: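 Inhibition of NS1 expression was scored in HEK 293 cells given compound 1 h ahead of MR766 virus (MOI = 0.5). Following 24 h at 37 C, two anti-NS1 antibodies generated a TR-FRET signal, scaled between uninfected and infected controls.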

Experiment [10] can be described thus: qHTS of pediatric cancer cell lines to identify multiple opportunities for drug repurposing: Primary screen for TC32 cells (AID 1347089). Also: nearly all actives have a fitted effect of over 60% in size. The procedure, abridged: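 TC32 cells, 500-1,000/well in growth medium, compound-treated 48 h at 37 °C; viability from CellTiter-Glo luminescence. Primary screen: MIPE 11-point (0.78 nM–46 µM final), NPC 8-point (0.59 nM–46 µM final); confirmatory at 11-point dilutions.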

Experiment [11] in a line: qHTS of pediatric cancer cell lines to identify multiple opportunities for drug repurposing: Primary screen for DAOY cells (AID 1347090). Also: series mostly up to about 46 µM; nearly all actives have a fitted effect of over 55% in size. The method in brief: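 Cell viability, CellTiter-Glo luminescence; 500-1,000 cells/well, 8- or 11-point titration, 48 h compound exposure at 37 degrees C, 5% CO2. Controls: DMSO neutral, bortezomib 2.3 µM final as positive.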

The structures appear in SMILES notation. Records with an inconclusive call do not appear. Calls of active or inactive are those of the source. Unless noted, calls follow the shape of the dose curve; as a rule, active = well fitted curve in the direction sought with a large enough effect; inconclusive = small, poorly fitted or top-dose-only effect, or another doubt; inactive = no such curve, though single readings can be large; an effect the other way counts as inactive or inconclusive.

Sequence of Atrial natriuretic peptide receptor 1 (Homo sapiens) (P16066 whole entry, looked up): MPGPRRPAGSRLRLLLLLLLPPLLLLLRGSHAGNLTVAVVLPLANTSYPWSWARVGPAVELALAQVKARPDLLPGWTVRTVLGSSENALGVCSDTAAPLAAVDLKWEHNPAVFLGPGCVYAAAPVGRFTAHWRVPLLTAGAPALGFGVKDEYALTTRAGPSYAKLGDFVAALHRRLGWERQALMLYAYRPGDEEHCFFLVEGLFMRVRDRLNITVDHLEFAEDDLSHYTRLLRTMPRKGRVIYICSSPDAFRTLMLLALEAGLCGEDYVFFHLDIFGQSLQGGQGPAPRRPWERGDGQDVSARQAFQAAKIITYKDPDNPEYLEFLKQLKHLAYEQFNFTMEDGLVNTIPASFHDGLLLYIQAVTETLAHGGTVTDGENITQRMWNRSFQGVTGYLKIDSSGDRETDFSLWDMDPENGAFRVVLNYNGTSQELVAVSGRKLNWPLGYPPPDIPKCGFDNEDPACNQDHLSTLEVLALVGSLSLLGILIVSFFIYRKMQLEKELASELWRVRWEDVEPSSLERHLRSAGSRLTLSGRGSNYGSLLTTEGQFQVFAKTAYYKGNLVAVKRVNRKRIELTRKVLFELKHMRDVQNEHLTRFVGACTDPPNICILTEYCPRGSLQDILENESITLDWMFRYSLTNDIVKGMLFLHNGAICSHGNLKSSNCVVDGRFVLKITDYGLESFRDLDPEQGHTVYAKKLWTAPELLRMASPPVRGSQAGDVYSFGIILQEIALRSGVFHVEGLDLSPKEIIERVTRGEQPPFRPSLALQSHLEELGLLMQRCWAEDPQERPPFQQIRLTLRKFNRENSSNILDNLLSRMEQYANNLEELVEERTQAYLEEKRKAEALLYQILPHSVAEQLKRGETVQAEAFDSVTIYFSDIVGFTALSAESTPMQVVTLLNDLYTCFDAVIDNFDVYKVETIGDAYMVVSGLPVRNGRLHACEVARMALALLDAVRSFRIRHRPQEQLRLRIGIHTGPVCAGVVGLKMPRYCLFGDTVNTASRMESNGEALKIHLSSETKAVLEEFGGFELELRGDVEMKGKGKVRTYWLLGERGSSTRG
T1 sequence (P78324 whole entry, looked up): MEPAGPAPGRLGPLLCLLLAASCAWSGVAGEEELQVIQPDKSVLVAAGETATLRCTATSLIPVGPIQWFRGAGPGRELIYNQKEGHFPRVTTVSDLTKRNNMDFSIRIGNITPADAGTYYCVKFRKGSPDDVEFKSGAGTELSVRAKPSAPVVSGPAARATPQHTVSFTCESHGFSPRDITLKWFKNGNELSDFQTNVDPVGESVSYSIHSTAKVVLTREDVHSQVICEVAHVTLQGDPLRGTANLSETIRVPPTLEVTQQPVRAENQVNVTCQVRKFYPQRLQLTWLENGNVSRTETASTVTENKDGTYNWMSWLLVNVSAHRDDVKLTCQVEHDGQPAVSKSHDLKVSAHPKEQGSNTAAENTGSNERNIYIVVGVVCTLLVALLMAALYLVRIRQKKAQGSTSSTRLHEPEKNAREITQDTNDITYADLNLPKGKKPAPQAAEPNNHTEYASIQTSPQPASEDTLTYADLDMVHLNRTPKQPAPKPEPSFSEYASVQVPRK
T1 sequence (Q08722 whole entry, looked up): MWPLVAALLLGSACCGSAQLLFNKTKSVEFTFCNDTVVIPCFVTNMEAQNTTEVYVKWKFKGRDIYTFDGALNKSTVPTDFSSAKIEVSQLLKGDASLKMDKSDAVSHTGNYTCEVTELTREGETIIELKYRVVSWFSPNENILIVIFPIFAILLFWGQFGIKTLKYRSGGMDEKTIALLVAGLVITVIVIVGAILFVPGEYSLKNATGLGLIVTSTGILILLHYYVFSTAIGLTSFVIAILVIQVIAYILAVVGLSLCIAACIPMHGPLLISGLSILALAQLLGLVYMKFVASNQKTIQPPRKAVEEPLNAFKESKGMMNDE
Sequence of Atrial natriuretic peptide receptor 2 (Homo sapiens) (P20594 whole entry, looked up): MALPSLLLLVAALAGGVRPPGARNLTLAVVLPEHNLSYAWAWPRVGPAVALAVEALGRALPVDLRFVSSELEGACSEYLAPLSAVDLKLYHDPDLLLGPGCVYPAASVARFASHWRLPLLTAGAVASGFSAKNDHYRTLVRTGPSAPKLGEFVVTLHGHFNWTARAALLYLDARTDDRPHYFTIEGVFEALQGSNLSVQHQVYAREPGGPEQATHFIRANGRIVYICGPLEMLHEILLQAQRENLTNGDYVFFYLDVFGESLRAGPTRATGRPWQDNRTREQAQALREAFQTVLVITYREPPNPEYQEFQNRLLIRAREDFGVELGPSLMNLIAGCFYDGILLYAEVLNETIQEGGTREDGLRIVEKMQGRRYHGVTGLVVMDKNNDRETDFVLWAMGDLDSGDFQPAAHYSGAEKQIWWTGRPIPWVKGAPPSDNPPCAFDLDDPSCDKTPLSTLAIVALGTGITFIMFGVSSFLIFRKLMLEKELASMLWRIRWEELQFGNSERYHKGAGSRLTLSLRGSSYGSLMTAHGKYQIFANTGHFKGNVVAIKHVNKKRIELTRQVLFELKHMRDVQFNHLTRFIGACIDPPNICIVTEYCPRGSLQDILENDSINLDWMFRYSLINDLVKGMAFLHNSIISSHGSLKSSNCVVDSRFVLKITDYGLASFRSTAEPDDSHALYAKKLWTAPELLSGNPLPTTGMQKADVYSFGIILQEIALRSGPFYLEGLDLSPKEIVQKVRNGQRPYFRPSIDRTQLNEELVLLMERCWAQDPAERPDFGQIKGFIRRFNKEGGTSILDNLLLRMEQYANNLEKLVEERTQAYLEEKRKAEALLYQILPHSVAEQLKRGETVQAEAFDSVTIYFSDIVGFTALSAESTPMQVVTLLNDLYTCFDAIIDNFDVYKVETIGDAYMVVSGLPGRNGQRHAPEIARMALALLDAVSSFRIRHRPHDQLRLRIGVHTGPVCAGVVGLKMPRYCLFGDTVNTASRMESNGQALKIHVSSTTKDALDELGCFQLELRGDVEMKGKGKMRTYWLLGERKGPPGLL
Sequence of Parathyroid hormone/parathyroid hormone-related peptide receptor (Homo sapiens) (Q03431 whole entry, looked up): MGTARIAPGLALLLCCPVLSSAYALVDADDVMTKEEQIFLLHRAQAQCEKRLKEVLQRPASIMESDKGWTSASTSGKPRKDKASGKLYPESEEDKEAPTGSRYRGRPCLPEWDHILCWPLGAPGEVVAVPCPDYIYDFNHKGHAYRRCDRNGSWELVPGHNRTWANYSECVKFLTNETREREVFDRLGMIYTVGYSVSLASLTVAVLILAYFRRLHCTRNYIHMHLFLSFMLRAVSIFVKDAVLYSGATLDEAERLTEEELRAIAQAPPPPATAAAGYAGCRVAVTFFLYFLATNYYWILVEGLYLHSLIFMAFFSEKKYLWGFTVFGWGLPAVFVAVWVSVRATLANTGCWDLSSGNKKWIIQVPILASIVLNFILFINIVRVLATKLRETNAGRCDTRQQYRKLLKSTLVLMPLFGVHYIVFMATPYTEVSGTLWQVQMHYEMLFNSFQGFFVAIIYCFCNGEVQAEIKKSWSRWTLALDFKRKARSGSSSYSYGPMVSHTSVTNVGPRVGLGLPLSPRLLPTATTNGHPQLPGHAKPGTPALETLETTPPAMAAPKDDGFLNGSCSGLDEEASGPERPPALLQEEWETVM

Take `CCc1c(C(=O)NCCc2ccc(N3CCCCC3)cc2)[nH]c2ccc(Cl)cc12`: the Potency result in [1], in [2], in experiment [3], in experiment [4] and in experiment [5] was “inactive” in each case.

With `CC(=O)/C=C1\C(=O)N(C)c2ccccc21`, the Potency entry in experiment [1], in experiment [6], in experiment [7] and in experiment [5] was “inactive” throughout. The results for the Potency in [2], in experiment [3] and in [4] were 9.27 µM (active), 16.9 µM (active) and 14.7 µM (active), respectively.

Turning to `CCN(CC)c1ncnc2c1ncn2[C@@H]1O[C@H](COP(=O)(O)OP(=O)(O)C(Br)(Br)P(=O)(O)O)[C@@H](O)[C@H]1O`, the Potency entry in [1], in experiment [2], in experiment [3], in experiment [4], in [6] and in experiment [7] was “inactive” each time. In addition, in [5], the Potency result is “inactive”. Moreover, the result in experiment [8] was inactive.

In the case of `N#C/C(=C\c1ccc(O)c(O)c1)C(=O)c1ccc(O)c(O)c1`, the Potency result in experiment [1], in [2], in experiment [3], in experiment [4], in experiment [9] and in experiment [6] was “inactive” throughout. Further, the Potency entry in experiment [5] was “inactive”.

For the molecule `O=C(O)CC[C@@H](C(=O)O)N1C(=O)c2ccccc2C1=O`, the Potency entry in [1], in experiment [2], in experiment [3], in experiment [4], in experiment [9] and in [6] was “inactive” each time. The Potency entry in experiment [7] and in [5] was “inactive” in each case. Further, the result in [8] was inactive.

As for `Cc1nc2sccn2c(=O)c1CCN1CCC(=C(c2ccccc2)c2ccc(F)cc2)CC1`, the Potency result in experiment [1], in experiment [2], in [3], in experiment [4] and in [5] was “inactive” throughout.

On to `CN(C)c1ccc(/C=C2\C(=O)Nc3ccccc32)cc1`, for which the Potency is 10 µM (active) in experiment [1], 4.14 µM (active) in experiment [2], 1.2 µM (active) in [3] and 10.4 µM (active) in experiment [4]. Also, the Potency entry in experiment [9] and in experiment [5] was “inactive” throughout.

Turning to `CC(C)ON([C@@H](C(=O)NO)C(C)C)S(=O)(=O)c1ccc(-c2ccccc2)cc1`, the Potency entry in [1], in experiment [2], in experiment [3], in experiment [4] and in [5] was “inactive” throughout.

`O=C1C(SCCO)=C(SCCO)C(=O)c2ccccc21`: the Potency result in [1], in experiment [6], in experiment [7] and in [5] was “inactive” throughout. In addition, the values for the Potency in [2], in experiment [3] and in [4] were 2.07 µM (active), 5.36 µM (active) and 2.93 µM (active), respectively.

Turning to `O=C1O/C(=C/Br)CCC1c1cccc2ccccc12` (stereo not drawn), the Potency entry in experiment [1] and in [5] was “inactive” each time. The Potency in experiment [2] was 16.5 µM (active); in [3], 19 µM (active); in [4] it was 11.7 µM (active).

Consider `CC(C)(C)c1ccc(S(=O)(=O)/C=C/C#N)cc1`, for which the Potency entry in experiment [1], in experiment [6], in experiment [7] and in experiment [5] was “inactive” each time. The Potency was 6.56 µM (active) in [2], 12 µM (active) in experiment [3] and 7.36 µM (active) in experiment [4]. In addition, the result in experiment [8] was inactive.

`CCCC1(C)C(C#N)(C#N)C1(C#N)C#N`: the Potency result in [1] and in [5] was “inactive” each time. Moreover, the Potency in experiment [2] is 5.85 µM (active); in [3], 8.49 µM (active); in experiment [4], 4.65 µM (active).

For `O=C(O)[C@@H]1C[C@H](C(=O)O)N1`, the Potency result in [1], in experiment [2], in [3], in experiment [4] and in [5] was “inactive” throughout.

For the molecule `CC(C)OC(=O)c1cc(C(=O)OC(C)C)cc([N+](=O)[O-])c1`, the Potency result in experiment [1], in experiment [9], in experiment [10] and in experiment [11] was “inactive” each time.

In the case of `CO/S(=N\S(=O)(=O)c1ccc(Cl)cc1)c1ccc([N+](=O)[O-])cc1` (stereo not drawn), the Potency entry in [1], in experiment [3], in experiment [4] and in experiment [5] was “inactive” in each case.

On to `C[N+](C)(CCCCCC[N+](C)(C)CCCN1C(=O)c2cccc3cccc(c23)C1=O)CCCN1C(=O)c2cccc3cccc(c23)C1=O`, for which the Potency result in [1], in experiment [3], in experiment [4] and in experiment [5] was “inactive” each time.

With `C[N+]1(C)C2CC(OC(=O)[C@H](CO)c3ccccc3)CC1C1OC12` (stereo partly drawn), the Potency result in experiment [1], in experiment [9], in [6] and in experiment [7] was “inactive” in each case. The result in experiment [8] was inactive.

In the case of `CCCCCCCCCCCCCCCCCCNC(=O)OCC(COP(=O)([O-])OCC[n+]1ccsc1)OC` (stereo not drawn), the Potency entry in experiment [1], in [3], in [4] and in experiment [5] was “inactive” throughout.

For the molecule `C=C[C@@H]1CN2CC[C@@H]1C[C@H]2[C@H](O)c1ccnc2ccc(OC)cc12`, the Potency result in experiment [1], in experiment [3], in [4] and in experiment [9] was “inactive” throughout.

As to `N.N.N.N.N.N.N.N.N.N.N.N.N.N.O.O.[Ru+4].[Ru+5].[Ru+5]`, the Potency entry in [1], in experiment [3], in experiment [4] and in experiment [9] was “inactive” throughout.

As to `C[C@@H](NC(=O)/C(C#N)=C/c1ccc(O)c(O)c1)c1ccccc1`, the Potency entry in [1], in experiment [3], in experiment [4] and in experiment [5] was “inactive” throughout.

Consider `COc1ccccc1N1CCN(CCCCNS(=O)(=O)c2cccc3c(N(C)C)cccc23)CC1`, for which the Potency entry in [1], in experiment [3], in experiment [4] and in [5] was “inactive” in each case.

In the case of `COc1cc2nc(N3CCN(C(=O)OCc4ccccc4)C(C(=O)NC(C)(C)C)C3)nc(N)c2cc1OC` (stereo not drawn), the Potency entry in [1], in [2], in experiment [4] and in experiment [5] was “inactive” each time.
